From PubChem BioAssay (NCI)
Where “and” joins values, the source holds several entries; their conditions need not be identical. Identical values can stand only once. About 79,000 compounds went through this panel and 15% of them were active in at least one assay; those are over-represented in the sample as a whole. More than one record can exist for a structure, and the calls need not agree. Calls of active or inactive are those of the source. No stated cut-off is given here; in the data, active means growth inhibition above about 70%; inactive means the rest.

How the values were obtained:
[1] = NCI Yeast Anticancer Drug Screen. Data for the rad50 strain (AID 155);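 further: 0% = growth of vehicle-only cultures of the same strain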; conditions: S. cerevisiae rad50 strain growth inhibition, stronger effect = higher value
In short: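 Relative growth inhibition (compound vs vehicle) was measured in yeast with a defined repair-gene alteration.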

[2] = NCI Yeast Anticancer Drug Screen. Data for the mec2-1 strain (AID 157); conditions: S. cerevisiae mec2-1 strain, stronger effect = higher value
In short: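 Cells of the genetically defined mec2-1 yeast strain are incubated with test compound. Inhibition of growth is calculated against vehicle-treated controls.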

[3] = NCI Yeast Anticancer Drug Screen. Data for the sgs1 mgt1 strain (AID 161);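 further: 0% = growth of cultures given vehicle only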; conditions: S. cerevisiae sgs1 mgt1 strain, stronger effect = higher value
In short: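 Genetically altered yeast, compound exposure, growth inhibition relative to vehicle.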

[4] = NCI Yeast Anticancer Drug Screen. Data for the cln2 rad14 strain (AID 165);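 further: 0% = growth equal to vehicle treated cultures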; conditions: S. cerevisiae cln2 rad14 strain, stronger effect = higher value
In short: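 The screen exposed genetically defined yeast (cln2 rad14) to test compounds and scored growth inhibition relative to vehicle-treated controls.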

[5] = NCI Yeast Anticancer Drug Screen. Data for the bub3 strain (AID 167); conditions: S. cerevisiae bub3 mutant strain, stronger effect = higher value
In short: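 Screening used yeast with an engineered genetic alteration affecting cell cycle control. Compound-exposed cultures were compared with vehicle cultures, and reduced growth was taken as inhibition.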

[6] = NCI Yeast Anticancer Drug Screen. Data for the mlh1 rad18 strain (AID 175); conditions: S. cerevisiae mlh1 rad18 strain growth inhibition, stronger effect = higher value
In short: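 Compound-treated yeast growth, normalised to vehicle controls. Strain bears defined DNA repair mutations.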

[7] = at 5.0 µM (retest, dose inferred, filed as 0.5)
[8] = at 50.0 µM (retest, dose inferred, filed as 5.0)

Row | Compound | growth inhibition [1, 7] | growth inhibition [1, 8] | growth inhibition ([1]; at 50.0 µM) | growth inhibition [2, 7] | growth inhibition [2, 8] | growth inhibition ([2]; at 50.0 µM) | growth inhibition [3, 7] | growth inhibition [3, 8] | growth inhibition ([3]; at 50.0 µM) | growth inhibition [4, 7] | growth inhibition [4, 8] | growth inhibition ([4]; at 50.0 µM) | growth inhibition [5, 7] | growth inhibition [5, 8] | growth inhibition ([5]; at 50.0 µM) | growth inhibition [6, 7] | growth inhibition [6, 8] | growth inhibition ([6]; at 50.0 µM)
1 | O=[N+]([O-])c1ccc2ccccc2c1O | 2% (inactive) | 94% (active) | 96.7% (active) | 8% (inactive) | 97% (active) | 97.7% (active) | 5% (inactive) | 97% (active) | 95.7% (active) | 3% (inactive) | 98% (active) | 97.4% (active) | -3% (inactive) | 93% (active) | 95.5% (active) | 3% (inactive) | 97% (active) | 98.5% (active)
2 | CCC(=O)OCOc1ccc(/C=C2\CCC(CN(C)C)C2=O)cc1 (stereo not drawn) | 30% (inactive) | 53% (inactive) | 93.3% (active) | 23% (inactive) | 66% (inactive) | 92.6% (active) | 40% (inactive) | 88% (active) | 92.5% (active) | 29% (inactive) | 34% (inactive) | 90.9% (active) | 36% (inactive) | 98% (active) | 84.5% (active) | 33% (inactive) | 66% (inactive) | 90.8% (active)
3 | C=C1C(=O)OC2CC(C)C3C4OC4C(O)C3(C)C(O)C12 (stereo not drawn) | 2% (inactive) | 0% (inactive) | 69.9% (inactive) | 2% (inactive) | 4% (inactive) | 39.1% (inactive) | 4% (inactive) | 8% (inactive) | 65.7% (inactive) | -3% (inactive) | -6% (inactive) | 50.4% (inactive) | 2% (inactive) | 6% (inactive) | 71% (active) | 0% (inactive) | -2% (inactive) | 63.6% (inactive)
4 | Nc1nc(N)c2nc3c4ccccc4c4ccccc4c3nc2n1 | 2% (inactive) | 35% (inactive) | 56.5% (inactive) | 1% (inactive) | 30% (inactive) | 38.5% (inactive) | 0% (inactive) | 32% (inactive) | 21.7% (inactive) | 1% (inactive) | 3% (inactive) | 68.8% (inactive) | 7% (inactive) | 38% (inactive) | 74.5% (active) | 5% (inactive) | 44% (inactive) | 69.5% (inactive)
5 | Oc1ccc(/C=N/NC(=S)NN2CCOCC2)nc1 | 38% (inactive) | 96% (active) | 87% (active) | 36% (inactive) | 95% (active) | 90.1% (active) | 42% (inactive) | 95% (active) | 89% (active) | 20% (inactive) | 91% (active) | 80.8% (active) | 46% (inactive) | 93% (active) | 88.5% (active) | 42% (inactive) | 95% (active) | 87.8% (active)
6 | Cc1ccc(CC(=O)c2c(C)[nH]c3ccccc23)cc1C | 10% (inactive) | 11% (inactive) | 95.7% (active) | 7% (inactive) | 24% (inactive) | 96.2% (active) | 11% (inactive) | 11% (inactive) | 98.5% (active) | 40% (inactive) | 44% (inactive) | 93.5% (active) | 0% (inactive) | 4% (inactive) | 92.5% (active) | 20% (inactive) | 8% (inactive) | 97% (active)
7 | O=[N+]([O-])c1ccc(OCCN(Cc2ccccc2)Cc2ccccc2)c([N+](=O)[O-])c1 | 3% (inactive) | 70% (active) | 71.5% (active) | 3% (inactive) | 38% (inactive) | 59.2% (inactive) | -11% (inactive) | 61% (inactive) | 60.4% (inactive) | 4% (inactive) | 24% (inactive) | 34.1% (inactive) | 3% (inactive) | 54% (inactive) | 71.5% (active) | 5% (inactive) | 58% (inactive) | 74.8% (active)
8 | OCC(O)C(O)C(O)C(/C=N/Nc1ccccc1)=N/Nc1ccccc1 (stereo not drawn) | 2% (inactive) | -13% (inactive) | 40.5% (inactive) and 21.7% (inactive) and 50.6% (inactive) | -2% (inactive) | -34% (inactive) | -5.35% (inactive) and -4.3% (inactive) and 15.8% (inactive) | 2% (inactive) | -9% (inactive) | 55.5% (inactive) and 27.6% (inactive) and 33% (inactive) | 5% (inactive) | -12% (inactive) | 5.55% (inactive) and -6.8% (inactive) and -39.8% (inactive) | 5% (inactive) | 8% (inactive) | -12.9% (inactive) and -5.05% (inactive) and -1.05% (inactive) | 20% (inactive) | 0% (inactive) | 24.9% (inactive) and 21.1% (inactive) and 48.2% (inactive)
9 | CC(C)OP(=O)(OC(C)C)C(=Nc1ccccc1)NNc1ccc([N+](=O)[O-])cc1 | -22% (inactive) | -15% (inactive) | 71.1% (active) | -21% (inactive) | 2% (inactive) | 16.6% (inactive) | -13% (inactive) | 15% (inactive) | 22.7% (inactive) | -33% (inactive) | -6% (inactive) | -18.8% (inactive) | -17% (inactive) | -20% (inactive) | 43.6% (inactive) | -8% (inactive) | 7% (inactive) | 44% (inactive)
10 | COC(=O)[C@]1(C)CCC[C@]2(C)c3ccc(C(C)C)cc3CC[C@@H]12 | 0% (inactive) | 40% (inactive) | -12.8% (inactive) and 98.4% (active) | 6% (inactive) | 97% (active) | 3.05% (inactive) and 99.1% (active) | -8% (inactive) | 74% (active) | 13.8% (inactive) and 99% (active) | 0% (inactive) | 41% (inactive) | -19.3% (inactive) and 99% (active) | 1% (inactive) | 43% (inactive) | -31.1% (inactive) and 99.2% (active) | -1% (inactive) | 66% (inactive) | 10.1% (inactive) and 99% (active)
11 | CCOC(=O)c1c(CN2CCNCC2)nc2ccc(Cl)cc2c1-c1ccccc1 | 30% (inactive) | 30% (inactive) | 29.4% (inactive) | 35% (inactive) | 35% (inactive) | 14.2% (inactive) | 26% (inactive) | 26% (inactive) | 68% (inactive) | 23% (inactive) | 23% (inactive) | 41.1% (inactive) | 29% (inactive) | 29% (inactive) | 27.6% (inactive) | 32% (inactive) | 32% (inactive) | 39.5% (inactive)
12 | O=C(CC1(O)C(=O)Nc2ccccc21)c1ccc(Cl)c(Cl)c1 (stereo not drawn) | -5% (inactive) | 26% (inactive) | 84% (active) | -4% (inactive) | 29% (inactive) | 39% (inactive) | 1% (inactive) | 41% (inactive) | 73.4% (active) | -5% (inactive) | -12% (inactive) | 72% (active) | -4% (inactive) | 31% (inactive) | 77.2% (active) | -4% (inactive) | 31% (inactive) | 88.3% (active)
13 | CC(C)c1ccc(C=Nc2ccc(SSc3ccc(N=Cc4ccc(C(C)C)cc4)cc3)cc2)cc1 | 44% (inactive) | -7% (inactive) | 73.7% (active) | 26% (inactive) | 1% (inactive) | 49.4% (inactive) | 57% (inactive) | -5% (inactive) | 57.6% (inactive) | 5% (inactive) | -13% (inactive) | 12.2% (inactive) | 13% (inactive) | 1% (inactive) | 66.9% (inactive) | 25% (inactive) | -11% (inactive) | 76.4% (active)
14 | O=C(C(c1ccccc1)c1ccccc1)C(c1ccccc1)c1ccccc1 | 0% (inactive) | -12% (inactive) | 25% (inactive) | -6% (inactive) | -13% (inactive) | 0.85% (inactive) | -1% (inactive) | -18% (inactive) | 4.8% (inactive) | 2% (inactive) | -30% (inactive) | 43.9% (inactive) | 0% (inactive) | 28% (inactive) | -6.25% (inactive) | 0% (inactive) | -4% (inactive) | 1.55% (inactive)
15 | C=CCCC(=O)O | 6% (inactive) | 7% (inactive) | 1.25% (inactive) and 2.45% (inactive) | 7% (inactive) | 2% (inactive) | -2.15% (inactive) and -0.6% (inactive) | 5% (inactive) | 3% (inactive) | -11.3% (inactive) and 4.3% (inactive) | 4% (inactive) | 4% (inactive) | 54.4% (inactive) and 5.75% (inactive) | 4% (inactive) | 1% (inactive) | 64.5% (inactive) and 9.55% (inactive) | 0% (inactive) | 2% (inactive) | -40.5% (inactive) and 0.95% (inactive)
16 | Oc1ccc(C(O)(c2ccccc2)c2ccccc2)cc1 | 45% (inactive) and 42% (inactive) | 57% (inactive) and 91% (active) | 88.8% (active) and 71.1% (active) | 51% (inactive) and 25% (inactive) | 59% (inactive) and 89% (active) | 91.2% (active) and 89.2% (active) | -30% (inactive) and 35% (inactive) | 30% (inactive) and 89% (active) | 92% (active) and 48.6% (inactive) | 45% (inactive) and 29% (inactive) | 63% (inactive) and 90% (active) | 89.9% (active) and 65.8% (inactive) | 21% (inactive) and 36% (inactive) | 48% (inactive) and 94% (active) | 90.2% (active) and 59.2% (inactive) | 40% (inactive) and 45% (inactive) | 60% (inactive) and 95% (active) | 88.5% (active) and 69.3% (inactive)
